Screening results: PubChem, several laboratories
Myeloid diff MLP – compounds promoting myeloid differentiation | ER-HoxA9 myeloid progenitors, lysozyme-GFP differentiation, flow cytometry | calls only at 10 µM | 1% of 360,000 active | AID 624256;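 active = normalized GFP-positive differentiation at or above the plate's own cutoff, the solvent-only control mean plus 3 SD; inconclusive = no clear call, values can overlap the other calls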;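 note: cells exposed to compound for four days before flow analysis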
ATG4B inh – ATG4B (human) cysteine protease inhibition | Q9Y4P1 | ATG4B cleavage of LC3-PLA2, NBD-HPC fluorescence, 1 h | inhibition, % at 8.33 µM | 0.51% of 340,000 active | AID 504462; in the data active = inhibition above about 40%
SKN-1 block – blocks SKN-1 activity in C. elegans | C. elegans VP596 Pgst-4::GFP/RFP ratio, acrylamide-induced, 24 h | inhibition, % at 21.8 µM | 0.49% of 360,000 active;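 active = interference check ratio from 0.5 to 1.5 plus GFP to RFP signal ratio inhibition reaching or exceeding a fixed threshold, cut at about 30% in these data, passing the limit was not always enough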
CHRM1 antagonist – blocks human M1 muscarinic receptor; P11229; CHO-K1 hM1, Fluo-8 calcium fluorescence, ACh EC80 antagonist; inhibition, % at 3 µM; 1.3% of 360,000 active; AID 588852;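 active = percent inhibition above its own plate's cutoff, namely the mean of that plate's compound wells plus 3 SD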;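 note: peak over basal fluorescence ratio during 140 s after agonist addition; 0% = ACh EC80 plus DMSO and 100% = DMSO alone without agonist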
Target sequence (P11229 whole entry, looked up): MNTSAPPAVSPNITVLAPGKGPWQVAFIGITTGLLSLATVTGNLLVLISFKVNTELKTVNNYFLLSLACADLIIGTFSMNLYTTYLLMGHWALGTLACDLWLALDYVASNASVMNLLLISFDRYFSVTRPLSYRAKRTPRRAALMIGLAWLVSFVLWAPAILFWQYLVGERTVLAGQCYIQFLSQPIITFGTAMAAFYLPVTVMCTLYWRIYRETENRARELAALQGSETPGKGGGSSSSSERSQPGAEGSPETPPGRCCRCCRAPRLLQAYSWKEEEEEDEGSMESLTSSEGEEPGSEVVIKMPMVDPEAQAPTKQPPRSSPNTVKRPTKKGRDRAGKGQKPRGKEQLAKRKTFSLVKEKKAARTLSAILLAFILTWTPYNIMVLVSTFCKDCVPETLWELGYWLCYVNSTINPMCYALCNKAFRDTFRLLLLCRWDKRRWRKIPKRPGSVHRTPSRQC
M1 PAM – potentiates human M1 receptor response to acetylcholine; P11229; CHO-K1 hM1, Fluo-8 calcium fluorescence, ACh EC20; 0% = ACh EC20, 100% = maximal ACh; activation, % at 3 µM; 0.088% of 360,000 active; AID 588819; in the data active = activation above about 19%, passing the limit was not always enough
M1 ag – human M1 muscarinic receptor agonism; P11229; CHO-K1 hM1, Fluo-8 calcium fluorescence, agonist mode; 0% DMSO, 100% acetylcholine EC100; 0.33% of 360,000 active; AID 588814; activation, % at 3 µM;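 active = activation above the run's mean compound activation plus 3 SD, cut at about 16% in these data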;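 note: peak over basal fluorescence ratio within a 140 s kinetic read after compound addition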
ATG4B conf – ATG4B (human) inhibition, single-dose confirmed; shares compounds with ATG4B inh; ATG4B protease fluorescent substrate cleavage assay; inhibition, % at 8.33 µM; 92% of 320 active; AID 504757; in the data active = inhibition above about 39%
PLA2 counter – inhibits human PLA2, flagging false ATG4B inhibitors. inhibition, % at 8.33 µM. purified PLA2, NBD-C6-HPC fluorescence, 45 min. shares compounds with ATG4B inh. AID 588402. 66% of 1,600 active; in the data active = inhibition above about 50%
Target sequence (P04054 whole entry, looked up): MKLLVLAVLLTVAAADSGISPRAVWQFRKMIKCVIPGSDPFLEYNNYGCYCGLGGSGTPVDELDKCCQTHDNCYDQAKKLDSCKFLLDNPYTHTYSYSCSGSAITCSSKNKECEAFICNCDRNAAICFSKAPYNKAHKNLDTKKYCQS
Myeloid diff CP1 – compounds promoting myeloid differentiation. shares compounds with Myeloid diff MLP. ER-HoxA9 myeloid progenitors, GFP/Mac1 double-positive flow. calls only. 2% of 2,300 active;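 active = share of green or green-and-red cells above 9 and 9% in run 1 or 4 and 3% in run 2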
GFP autofluor – counter-screen for myeloid differentiation promoters: compound fluorescence; fluorescence response, % (no concentration beside the values); shares compounds with Myeloid diff MLP; 7.4% of 2,300 active; ER-HoxA9 myeloid progenitors, no estrogen, GFP autofluorescence flow cytometry; vehicle wells 0%, positive control 100%;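 active = over 5% cells positive for green fluorescent reporter, or over 2% positive for both it and APC stain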;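 note: range taken on the double positive population between DMSO and positive control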
The depositor's hits bear a star; i = inactive; ? = inconclusive; · = not tested or not shown; + = active, no number. Rows were chosen to be rich in hits. Some 3.5% of all compounds tested hit in one or more screens of this group.

SMILES	Myeloid diff MLP	ATG4B inh	SKN-1 block	CHRM1 antagonist	M1 PAM	M1 ag	PLA2 counter	Myeloid diff CP1	GFP autofluor	others
NC(=S)Nc1cccc2cc3ccccc3cc12	+	-14	3	3	5	-3	·	i	14*
Cc1ccc(C(=O)OCC(=O)c2c[nH]c3ccccc23)cc1NC(=O)c1ccco1	i	7	-13	8	1	1	·	i	0
COc1ccc(CNc2ccccc2)cc1Br	i	2	14	-5	0	-5	·	i	0
COc1ccc(S(=O)(=O)N2c3ccc(F)cc3CCC2C)cc1 (centres undefined)	·	-7	25	26	-8	-4	·	·	·
O=[N+]([O-])c1ccccc1SN(Cc1ccccc1)c1ccccn1	i	3	9	-4	0	-12	·	i	0
CN1CCS/C1=C/C=C1/SC(=S)N(Cc2ccccc2)C1=O	+	82*	23	25	-8	12	80*	i	23*
O=C(CNC(=O)OCc1ccccc1)NCC(=O)NC(Cc1c[nH]c2ccccc12)C(=O)O (centres undefined)	i	·	1	-4	0	-4	·	·	·
C[C@H]1CN([C@@H](C)CO)C(=O)c2cc(NC(=O)NC3CCCCC3)ccc2O[C@H]1CN(C)C(=O)Nc1ccc(C(F)(F)F)cc1	i	62*	10	-8	0	-3	74*	i	0
COC(=O)Cc1c(C)c2ccc(OC(=O)c3ccccc3)cc2oc1=O	i	4	-7	9	1	-3	·	i	0
CCCCCCCCCCCCN1[C@@H](CC(=O)O)c2cc(C(F)(F)F)ccc2S1(=O)=O	i	59*	-11	6	0	-2	72*	·	·
O=C(c1ccc(OC2CCN(Cc3ccc(C(F)(F)F)cc3)CC2)cc1)N1CCCCC1	i	41*	5	4	-4	-5	51*	·	·
C[C@H](CO)N1C[C@H](C)[C@@H](CN(C)C(=O)Nc2ccc(C(F)(F)F)cc2)Oc2ccc(NC(=O)Nc3ccc(C(F)(F)F)cc3)cc2C1=O	i	-8	-16	1	4	1	·	·	·
CCCCn1c(N)c(N(CCOC)C(=O)c2cccc(S(=O)(=O)N3CCCCCC3)c2)c(=O)[nH]c1=O	i	-9	9	-7	8	-3	·	·	·
CCOc1ccccc1N(CC(=O)NC1CCCCC1)S(=O)(=O)c1ccc(C)cc1	+	5	2	14	-4	-2	·	i	0
CCCCc1ccc(NC(=O)Nc2cc(C)nn2C)cc1	i	-7	3	5	2	-1	·	·	·
O=[N+]([O-])c1ccccc1-c1ccc(C(=S)N2CCN(c3ccccc3)CC2)o1	+	-2	0	-12	7	-3	·	i	0
COc1cccc(CNC(=O)CN(C)S(=O)(=O)c2cnc[nH]2)c1	+	7	-9	-10	12	0	·	i	1
O=C(NNC(=O)c1ccc2[nH]c(=O)c(=O)[nH]c2c1)c1cccc(Br)c1	i	2	-1	-10	18	0	·	·	·
NNc1nc2c(F)cc(F)cc2s1	+	4	9	-4	1	-5	·	i	0
Cc1ccc(NC(=O)NCCN2CCCCC2)cc1Cl	i	-8	-3	-14	10	-5	·	·	·
Cc1ccc(NC(=O)N2CCCC2C(=O)Nc2c(C)cc(C)cc2C)cc1 (centres undefined)	i	-1	31	11	-3	-3	·	·	·
COc1cc(CNc2ccc(N3CCN(C(C)=O)CC3)cc2)ccc1OCc1ccc(F)cc1	i	-3	-2	-3	20	-1	·	i	0
COc1cc(/C=C2\NC(=S)N(C)C2=O)ccc1O	+	-6	3	4	3	-4	·	i	5.1*
CCc1nc(N2CCN(C(=O)c3ccco3)CC2)c2c3c(sc2n1)CCCC3	i	78*	6	-4	5	-5	86*	·	·
Cc1ccc(S(=O)(=O)CCC(=O)Nc2nc(-c3ccccn3)cs2)cc1	+	-59	-8	2	-3	-5	·	i	1
SMILES	Myeloid diff MLP	ATG4B inh	SKN-1 block	CHRM1 antagonist	M1 PAM	M1 ag	PLA2 counter	Myeloid diff CP1	GFP autofluor	others
CC1CCc2c(sc(Nc3nc4c(F)cccc4s3)c2C(N)=O)C1 (centres undefined)	+	41*	5	2	2	-1	-11	i	6.4*
Cn1c(=NC(=O)C2=NNC(=O)CC2)sc2ccccc21	i	-2	6	-3	3	-5	·	·	·
Cn1cccc1CN1CCC[C@]2(N[C@H](c3ccccc3)[C@@H]3C(=O)N(Cc4ccccc4)C(=O)[C@@H]32)C1=O	i	·	-3	10	-2	-4	·	·	·
O=C(CCl)N(Cc1cc(=O)[nH]c2ccccc12)c1ccccc1	i	16	8	5	-8	-10	·	·	·
COc1cc(/C=C2/SC(=O)NC2=O)ccc1Oc1ccc([N+](=O)[O-])cc1[N+](=O)[O-]	+	24	-5	6	4	-3	·	i	1
Cc1ccc(-c2csc(NC(=O)c3cccc([N+](=O)[O-])c3C(=O)O)n2)cc1	i	53*	9	-7	7	-4	69*	·	·
C(#Cc1ccccc1)C[N+]1(CC#Cc2cccc3ccccc23)CCOCC1	i	5	15	35	-22	-6	·	·	·
CCCOC(=O)c1c(NC(=O)CCCn2nc([N+](=O)[O-])c(Cl)c2C)sc(C(=O)OC)c1C	i	62*	4	-6	8	-7	57*	i	0
COc1ccc(C(=O)O)cc1S(=O)(=O)N1CCN(Cc2ccc3c(c2)OCO3)CC1	i	0	7	2	-1	-4	·	i	0
CCc1ccc(CN2CCC(n3nccc3NC(=O)c3cccc(F)c3)CC2)cc1	+	13	9	-6	4	1	·	i	0
Cc1cccc(CCNC(=O)CCS(=O)(=O)c2ccc3nc(C)sc3c2)c1	i	-6	1	-11	11	-2	·	·	·
Cc1ccc(OCC(=O)N2CCCCC2)c(Br)c1	i	-3	-9	-23	27*	-1	·	i	0
